In article PMC4242493, “Sequence specificity incompletely defines the genome-wide occupancy of Myc”:
The full ranking holds about 33,000 sequences; the median of “normalized occupancy” is about 0.075, and the highest 2% start at about 0.095. Shown is part of a subset that was picked to be rich in the highest values.

The sequences below were run against MaxL homodimer (Homo sapiens, UniProt P61244 1-160) (assay: universal protein-binding microarray (PBM); PBS-based mixture, 10 nM His-tagged protein dimer, 2% milk, 200 ng/uL BSA, 50 ng/uL salmon testes DNA, 0.02% TX-100; detection with Alexa 488 anti-His antibody;; high values mean tight binding). Conditions: protein: recombinant; tags: C-terminal His-tag (pET21a); chain copies: 2; dsDNA, one strand shown.
Sequence of MaxL homodimer (P61244 whole entry): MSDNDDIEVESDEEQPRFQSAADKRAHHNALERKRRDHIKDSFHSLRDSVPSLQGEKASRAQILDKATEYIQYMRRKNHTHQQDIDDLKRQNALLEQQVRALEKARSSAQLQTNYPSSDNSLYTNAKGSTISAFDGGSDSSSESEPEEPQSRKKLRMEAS
Method in brief: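 Each 8-mer received a fluorescence intensity from GenePix 4400A scans of Agilent 4 x 44 K 'all 10-mer' universal arrays. Those arrays had been incubated with His-tagged protein dimer at 10 nM, and the bound protein was marked with a fluorophore-conjugated anti-His antibody at 10 ng/μL. Binding occupancy is the intensity scaled to that of the highest-ranked sequence word.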

| Sequence | binding signal |
| --- | --- |
| AGATGCTA | 0.0746 normalized occupancy |
| ACATGCAT | 0.105 normalized occupancy |
| ATGTGGAA | 0.0936 normalized occupancy |
| ACACCACA | 0.083 normalized occupancy |
| GCCGTGCA | 0.0768 normalized occupancy |
| ACACATGT | 0.127 normalized occupancy |
| ACCGTGCA | 0.0786 normalized occupancy |
| CATGCAGG | 0.097 normalized occupancy |
| CACGCTTC | 0.098 normalized occupancy |
| AAAGTGAA | 0.0782 normalized occupancy |
| GACAGAGA | 0.0724 normalized occupancy |
| ATGCGTGG | 0.106 normalized occupancy |
| CCTTAACA | 0.0794 normalized occupancy |
| ACTAACCT | 0.0752 normalized occupancy |
| GATGACTA | 0.0757 normalized occupancy |
| ACTTTAAG | 0.0722 normalized occupancy |
| ATGACATA | 0.0825 normalized occupancy |
| TCATATGA | 0.0914 normalized occupancy |
| ACAACGTA | 0.077 normalized occupancy |
| CGTGCGTC | 0.0896 normalized occupancy |
| AACCAAGT | 0.0721 normalized occupancy |
| AAATGACC | 0.0764 normalized occupancy |
| TACGTAGA | 0.0768 normalized occupancy |
| CGCATTCA | 0.0752 normalized occupancy |
| CGCATCCG | 0.0736 normalized occupancy |

| Sequence | binding signal |
| --- | --- |
| CTTTTGGA | 0.0744 normalized occupancy |
| ACGAGGCT | 0.0805 normalized occupancy |
| ACGTGCGA | 0.093 normalized occupancy |
| TATGAGGA | 0.0851 normalized occupancy |
| AACGCTGC | 0.0786 normalized occupancy |
| AAGCGTTA | 0.0738 normalized occupancy |
| ACCCATGA | 0.0882 normalized occupancy |
| ATTGTAAC | 0.0837 normalized occupancy |
| ACTAACAT | 0.0807 normalized occupancy |
| CCCTGCGG | 0.0745 normalized occupancy |
| CTATAGTA | 0.0737 normalized occupancy |
| CCCACCCA | 0.0925 normalized occupancy |
| ACCCCCCA | 0.0865 normalized occupancy |
| ACCACATA | 0.0854 normalized occupancy |
| CACCCACC | 0.0828 normalized occupancy |
| CCCACCCC | 0.0962 normalized occupancy |
| CCTTCAGA | 0.0732 normalized occupancy |
| CACTGCTG | 0.0746 normalized occupancy |
| AAATGTAA | 0.0834 normalized occupancy |
| CCATGATA | 0.0845 normalized occupancy |
| AGCATGAT | 0.107 normalized occupancy |
| GAAATCAA | 0.075 normalized occupancy |
| AACGAGTG | 0.0753 normalized occupancy |
| AACACGCT | 0.0974 normalized occupancy |
| AAGACATG | 0.0912 normalized occupancy |

| Sequence | binding signal |
| --- | --- |
| AATGAGGG | 0.0862 normalized occupancy |
| GGCATTTA | 0.0801 normalized occupancy |
| TACGTGGA | 0.0878 normalized occupancy |
| AAGTGAGG | 0.0763 normalized occupancy |
| CCTCGTTA | 0.0752 normalized occupancy |
| ACGTGTCC | 0.0932 normalized occupancy |
| CGTATGAG | 0.0785 normalized occupancy |
| GATTTAGA | 0.0724 normalized occupancy |
| GCGTGTTA | 0.101 normalized occupancy |
| TAGGACTA | 0.0732 normalized occupancy |
| AGCATGGC | 0.102 normalized occupancy |
| CCATGGGG | 0.0949 normalized occupancy |
| ACCACGAG | 0.115 normalized occupancy |
| ATACCTGC | 0.0811 normalized occupancy |
| AACAGCGA | 0.0748 normalized occupancy |
| CCTACAGC | 0.0762 normalized occupancy |
| CGCGACGA | 0.0728 normalized occupancy |
| ACGTGACT | 0.0933 normalized occupancy |
| AATGCCTA | 0.0747 normalized occupancy |
| ATGAACAA | 0.0807 normalized occupancy |
| AGAGTCGC | 0.0764 normalized occupancy |
| ACCTCAAA | 0.0749 normalized occupancy |
| ACTTGACA | 0.0819 normalized occupancy |
| CATGTTGC | 0.0999 normalized occupancy |
| AACATGGC | 0.0896 normalized occupancy |

| Sequence | binding signal |
| --- | --- |
| CGGTACAC | 0.0815 normalized occupancy |
| ACGCGTAG | 0.0796 normalized occupancy |
| AAGTGTGC | 0.0869 normalized occupancy |
| AGTTGCAT | 0.0779 normalized occupancy |
| TTCAAGAA | 0.0738 normalized occupancy |
| CATGTGGG | 0.144 normalized occupancy |
| ACGATTAG | 0.0719 normalized occupancy |
| CATGCTAC | 0.0953 normalized occupancy |
| ACATATGT | 0.0906 normalized occupancy |
| ATGTGTGC | 0.0957 normalized occupancy |
| CACACATG | 0.136 normalized occupancy |
| ACTCATGA | 0.0903 normalized occupancy |
| CAAACGTG | 0.103 normalized occupancy |
| AGGGGTGA | 0.082 normalized occupancy |
| AGTTTTTG | 0.0729 normalized occupancy |
| ATAAATAG | 0.0754 normalized occupancy |
| ACACGGCC | 0.0719 normalized occupancy |
| GCCACAGC | 0.0723 normalized occupancy |
| CCTCGTGA | 0.125 normalized occupancy |
| TCACGTAA | 0.086 normalized occupancy |
| CACACGTG | 0.553 normalized occupancy |
| TGCTAGCA | 0.0864 normalized occupancy |
| ACAAGGCT | 0.0781 normalized occupancy |
| ACCTGGCT | 0.0765 normalized occupancy |
| CCACGCGG | 0.32 normalized occupancy |

| Sequence | binding signal |
| --- | --- |
| ATCGTCGA | 0.0747 normalized occupancy |
| GGGGGCAC | 0.0775 normalized occupancy |
| AAATGCGT | 0.0858 normalized occupancy |
| ACATGCCT | 0.0828 normalized occupancy |
| CACCACGG | 0.0774 normalized occupancy |
| CCACATGA | 0.134 normalized occupancy |
| ATTGATTG | 0.0769 normalized occupancy |
| CCACATGG | 0.227 normalized occupancy |
| ACGAGACA | 0.0856 normalized occupancy |
| ACATCCTA | 0.0822 normalized occupancy |
| AACGCATG | 0.121 normalized occupancy |
| ACACGAGG | 0.144 normalized occupancy |
| ACGTGGTC | 0.106 normalized occupancy |
| ACCCAAAG | 0.072 normalized occupancy |
| GCCACCCC | 0.0827 normalized occupancy |
| TCACGAAA | 0.0755 normalized occupancy |
| ATAGCATA | 0.0872 normalized occupancy |
| ATCATGAG | 0.09 normalized occupancy |
| AACATATA | 0.0841 normalized occupancy |
| ACACATTA | 0.0926 normalized occupancy |
| AGATGCAG | 0.0757 normalized occupancy |
| AACGCTAG | 0.0726 normalized occupancy |
| ACTCACAT | 0.0886 normalized occupancy |
| AGGGGTCG | 0.0779 normalized occupancy |
| CATACACG | 0.097 normalized occupancy |

| Sequence | binding signal |
| --- | --- |
| CGTTACAC | 0.0819 normalized occupancy |
| ACCGTGTG | 0.0873 normalized occupancy |
| CAATAACA | 0.0785 normalized occupancy |
| CACGTGTC | 0.574 normalized occupancy |
| AGGCACAG | 0.075 normalized occupancy |
| AATGCAGG | 0.08 normalized occupancy |
| AAGAGGCA | 0.0761 normalized occupancy |
| CTCGTGCC | 0.0909 normalized occupancy |
| CCATTCGC | 0.0743 normalized occupancy |
| TCACCTGA | 0.0809 normalized occupancy |
| AATCACGC | 0.0974 normalized occupancy |
| CCTGGGAC | 0.0732 normalized occupancy |
| GATTCACC | 0.0757 normalized occupancy |
| ACGCCATC | 0.0794 normalized occupancy |
| GCACATGC | 0.159 normalized occupancy |
| AAGCATCC | 0.0817 normalized occupancy |
| AGTTTGAA | 0.0729 normalized occupancy |
| ACAACACC | 0.0812 normalized occupancy |
| TCTTTCAA | 0.0757 normalized occupancy |
| CCATGCAC | 0.0969 normalized occupancy |
| ACATTTTC | 0.0796 normalized occupancy |
| ATGGCATC | 0.0919 normalized occupancy |
| ATCCAGAG | 0.0719 normalized occupancy |
| CGACCCTC | 0.0724 normalized occupancy |
| CGACATGC | 0.0992 normalized occupancy |

| Sequence | binding signal |
| --- | --- |
| CGCCAACA | 0.0741 normalized occupancy |
| ATGACTTG | 0.0818 normalized occupancy |
| AAGAGCAC | 0.0774 normalized occupancy |
| CCCATGTA | 0.0872 normalized occupancy |
| ATTTATGC | 0.0838 normalized occupancy |
| CACGCGAG | 0.111 normalized occupancy |
| CATATGGA | 0.095 normalized occupancy |
| AGCGCGTC | 0.0772 normalized occupancy |
| AATAACGT | 0.0823 normalized occupancy |
| TCGTGCAA | 0.0766 normalized occupancy |
| GCGTGTGA | 0.0941 normalized occupancy |
| CACGTGCA | 0.588 normalized occupancy |
| ATTTGAGA | 0.0896 normalized occupancy |
| AATATGAC | 0.0855 normalized occupancy |
| ACACGTAC | 0.0858 normalized occupancy |
| CGTGCGTA | 0.0916 normalized occupancy |
| CATGTTTA | 0.0975 normalized occupancy |
| ATTAGTAC | 0.0786 normalized occupancy |
| GGTCGGAC | 0.0772 normalized occupancy |
| ACTGCACT | 0.0733 normalized occupancy |
| CTATGCGC | 0.075 normalized occupancy |
| CCGCGCGC | 0.0828 normalized occupancy |
| ACATGCGA | 0.0989 normalized occupancy |
| AACCACGA | 0.0902 normalized occupancy |
| TACATGAA | 0.0793 normalized occupancy |

| Sequence | binding signal |
| --- | --- |
| GTTAACCA | 0.0793 normalized occupancy |
| ATGCGCAG | 0.0789 normalized occupancy |
| CGCGCACA | 0.0822 normalized occupancy |
| AAGATCTT | 0.0757 normalized occupancy |
| ATGACAGC | 0.0803 normalized occupancy |
| CTTTTCGA | 0.0725 normalized occupancy |
| ACGCCATA | 0.0812 normalized occupancy |
| AACTCGCG | 0.0749 normalized occupancy |
| GGTCCCGA | 0.0733 normalized occupancy |
| CTAGGAGA | 0.0761 normalized occupancy |
| CACACGTC | 0.0858 normalized occupancy |
| ACGCACCT | 0.0799 normalized occupancy |
| GCGGGTCA | 0.0811 normalized occupancy |
| GAATTATA | 0.0789 normalized occupancy |
| ATCATGCG | 0.105 normalized occupancy |
| GTCATGGA | 0.0831 normalized occupancy |
| GAATCCTA | 0.0741 normalized occupancy |
| AACACGTA | 0.083 normalized occupancy |
| GGACGTTA | 0.0789 normalized occupancy |
| CCACGGGG | 0.097 normalized occupancy |
| CAGAGACA | 0.0742 normalized occupancy |
| AGCATACT | 0.0804 normalized occupancy |
| ATGTCACC | 0.08 normalized occupancy |
| TCACGTCA | 0.0819 normalized occupancy |
| CCTGCTGA | 0.0756 normalized occupancy |

| Sequence | binding signal |
| --- | --- |
| CCCACGGC | 0.0782 normalized occupancy |
| CTTTACCA | 0.0764 normalized occupancy |
| ATGATTGG | 0.0808 normalized occupancy |
| CATGCGCA | 0.125 normalized occupancy |
| CCGTGCCC | 0.0733 normalized occupancy |
| ATGTCACA | 0.0852 normalized occupancy |
| ATCCACGC | 0.109 normalized occupancy |
| AATTAAGC | 0.0756 normalized occupancy |
| CCTAAGGA | 0.0757 normalized occupancy |
| ATGCCACC | 0.0841 normalized occupancy |
| AATTACGA | 0.0775 normalized occupancy |
| GGACCCCA | 0.0794 normalized occupancy |
| AGCATGCA | 0.114 normalized occupancy |
| TCTCGAAA | 0.0729 normalized occupancy |
| CGCATAGC | 0.0734 normalized occupancy |
| GCACGCCA | 0.0859 normalized occupancy |
| ACCTTTAA | 0.0744 normalized occupancy |
| AGTGTGGC | 0.0795 normalized occupancy |
| ACGCCGCT | 0.0763 normalized occupancy |
| ACACAGGC | 0.0789 normalized occupancy |
| GACCATAC | 0.0805 normalized occupancy |
